Most compounds without a hit are left out; they make up all but 11% or so of the library.
G9a block: inhibitors of human histone lysine methyltransferase G9a | Q96KQ7 | G9a H3K9 monomethylation, AlphaScreen, 2 h | Potency, µM (top dose mostly 102 µM), inactives show top-dose activity, negative = inhibition, usual class: inhibitors | 8.8% of 350,000 active | AID 504332; note: % is set by controls: 0 for no effect and ±100 for the full control effect; nearly all actives have a fitted effect of over 75% in size
Target sequence (Q96KQ7 913-1193 limits assumed): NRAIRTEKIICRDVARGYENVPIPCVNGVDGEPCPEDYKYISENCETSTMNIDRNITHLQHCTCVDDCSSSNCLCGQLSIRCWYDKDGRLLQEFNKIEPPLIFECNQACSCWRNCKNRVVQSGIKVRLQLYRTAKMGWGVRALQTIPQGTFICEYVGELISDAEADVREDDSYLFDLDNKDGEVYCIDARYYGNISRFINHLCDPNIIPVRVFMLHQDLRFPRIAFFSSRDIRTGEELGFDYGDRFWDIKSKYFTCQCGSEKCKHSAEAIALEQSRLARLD
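Quantitative HTS format: methyltransferase activity on a biotin-tagged H3K9 peptide is measured by AlphaScreen, using a rabbit anti-monomethyl-H3K9 antibody with streptavidin donor and anti-IgG acceptor beads. Final levels are 20 nM enzyme, 500 nM peptide, 20 uM SAM; 2 h RT.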
BAZ2B inh: blocks human BAZ2B; AlphaScreen BAZ2B-H3K14Ac peptide displacement; Potency, µM (top dose mostly 114 µM), for inactives: at the highest dose activity change, negative = inhibition, most hits filed as inhibitors; 4.4% of 360,000 active; AID 504333; note: % is set by controls: 0 for no effect and ±100 for the full control effect; nearly all actives have a fitted effect of over 60% in size
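Compounds, titrated to a top concentration of 110 uM, were incubated 30 min at room temperature with preformed BAZ2B/acetyl-K14 H3 peptide complex (50 nM each). Proximity signal was measured by AlphaScreen after 20 min with beads.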
HP1b chromo inh: HP1-beta chromodomain-methylated histone interaction inhibition. AlphaScreen HP1-beta / biotin-H3K9me3 peptide binding. AID 540317. 0.56% of 390,000 active. P83916. Potency, µM (top dose mostly 114 µM), inactives show at the top dose activity change, negative = inhibition, hits mostly inhibitors; note: nearly all actives have a fitted effect of over 70% in size
Target sequence (P83916 whole entry, looked up): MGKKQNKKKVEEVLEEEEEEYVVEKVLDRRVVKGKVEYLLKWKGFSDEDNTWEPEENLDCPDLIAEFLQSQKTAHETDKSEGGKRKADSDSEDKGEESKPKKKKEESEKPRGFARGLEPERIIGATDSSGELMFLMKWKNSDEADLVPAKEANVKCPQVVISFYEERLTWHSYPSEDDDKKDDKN
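AlphaScreen: HP1-beta (50 nM) preformed 30 min with biotin-H3(1-18)K9me3 peptide (50 nM) in PBS pH 7.4, 0.01% Tween-20. Compound added for 30 min at RT, then streptavidin donor/nickel chelate acceptor beads (10 ug/mL) for 30 min.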
JMJD2A Tudor inh: inhibitors of human JMJD2A Tudor domain; O75164; Potency, µM (top dose mostly 114 µM), without a hit: at the highest dose activity change, negative = inhibition, actives largely listed as inhibitors; AID 504339; 4.4% of 390,000 active; AlphaScreen JMJD2A-Tudor / H3K4me3 peptide binding; note: % is set by controls: 0 for no effect and ±100 for the full control effect; nearly all actives have a fitted effect of over 50% in size
L3MBTL1 inh: L3MBTL1 (human) inhibition; Q9Y468; AlphaScreen L3MBTL1–H3K9me1 peptide binding; Potency, µM (highest dose often 57.1 µM), for the others: at the top dose activity, negative = inhibition, actives largely listed as inhibitors; 0.66% of 230,000 active; AID 485360; note: % is set by controls: 0 for no effect and ±100 for the full control effect; nearly all actives have a fitted effect of over 60% in size
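L3MBTL1 (50 nM) pre-complexed 30 min with biotinylated H3(1-15)K9me1 peptide (75 nM), then compounds added for 30 min at room temperature; AlphaScreen streptavidin donor/nickel chelate acceptor beads (10 ug/mL final) read after 30 min dark incubation.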
Active calls of the source: *; ? = inconclusive; nt = no result shown; [ ] = another dose, or the depositor's remark. Calls come from the whole dose curve; as a rule, active = well fitted inhibition curve with a large enough effect; inconclusive = small, poorly fitted or top-dose-only effect; inactive = no such curve, though single readings can be large or run the other way. Potency is the fitted concentration of half-maximal effect.

SMILES	G9a block	BAZ2B inh	HP1b chromo inh	JMJD2A Tudor inh	L3MBTL1 inh
CCC1Sc2ccc(S(=O)(=O)CCC(=O)Nc3ccc(NC(C)=O)cc3)cc2NC1=O (stereo unspecified)	3.6%[59 µM]	-13.2%	25.0%	-9.0%	nt
Cc1ccc(-c2csc(N3CCN(c4cc5c(cc4Cl)nc(-c4ccncc4)n5CCN4CCCCC4)CC3)n2)cc1	22.4µM*	?	-4.9%	?	-10.5%
O=C(Cn1c(=O)n(CCc2ccccc2)c(=O)c2cccnc21)Nc1ccc(F)cc1	5.2%[59 µM]	4.7%	30.0%	-16.4%	nt
CC1CC(C)CN(CCCNS(=O)(=O)c2ccc3c(c2)oc(=O)n3C)C1 (stereo unspecified)	10.3%	-14.7%	33.3%	-7.6%	nt
O=C(Cn1c(-c2cccs2)cc2ccccc21)NCCCN1CCN(c2ccc(F)cc2)CC1	-3.0%[59 µM]	10.1%	31.1%	?	nt
Cc1cc2c(s1)c1cnn(Cc3cccc(C(F)(F)F)c3)c(=O)c1n2C	nt	nt	nt	-28.1%	nt
Cc1ccc(NC(=S)Nc2cccc(-c3n[nH]c(=S)o3)c2)cc1	50.1µM*	?	-19.1%	-27.7%	-3.3%
COc1cc(NC(=S)N2CCC(C(N)=O)CC2)c(OC)cc1Cl	44.7µM*	-18.6%	16.9%	-18.7%	0.0%
CC(C)(C)c1onc(OCP(=O)(O)O)c1CC(N)C(=O)O (stereo unspecified)	5.32µM*	nt	nt	nt	nt
CCC(C)c1ccccc1O (stereo unspecified)	-0.9%[0.501 µM]	-2.5%	44.2%	-0.7%	-0.3%
Cc1ccn2c(NCc3ccccc3)c(-c3cccs3)nc2c1	-47.3%	?	-1.7%	?	-8.6%
O=C(CN1CCc2ccccc21)NCc1ccccc1Cl	70.8µM*	-37.3%	-8.6%	?	-7.9%
CCCOc1ccc(C2C(=O)N(C3CCC(C)CC3)CC(=O)N2Cc2cccc(OC)c2)cc1OC (stereo unspecified)	5.5%[59 µM]	-1.4%	43.6%	-9.2%	nt
O=C1OC(c2ccc3ccccc3c2O)(c2ccc3ccccc3c2O)c2ccccc21	nt	nt	?	31.6µM*	nt
CCc1c(CN2CCN(c3ccccc3F)CC2)csc1C	24.5%[59 µM]	38.7%	116.0%	41.0%	nt
CCCC[C@]12Cc3cc(OC)c(OC)cc3C(O1)C1=C(O2)C(=O)c2ccccc2C1=O	nt	7.08µM*	nt	nt	nt
Clc1ccc(-n2cnnn2)cc1	4.3%	-0.3%	23.0%	-15.3%	9.2%
Cc1ccccc1-n1nnnc1SCC(=O)NC1CC1	nt	nt	-19.7%	-12.4%	4.6%
Cc1nnc(N2CCCC(C(=O)NCc3ccccc3F)C2)c2nn(-c3ccc(Cl)cc3)c(C)c12 (stereo unspecified)	-4.6%[59 µM]	-5.2%	8.6%	-15.5%	nt
O=C(c1ccc2c3c(cccc13)CC2)C1CCCN(Cc2cccnc2)C1 (stereo unspecified)	nt	44.7µM*	-2.8%[57 µM]	?	-7.8%
CSc1ccc(C2C(C(=O)c3ccco3)=C(O)C(=O)N2c2nnc(SC)s2)cc1 (stereo unspecified)	?	?	10.2%	7.08µM*	nt
CCOc1ccc(CNC(=O)CCCn2nc(C)c3sc4ccccc4c3c2=O)cc1	-37.2%[59 µM]	-19.4%	10.0%	-26.2%	nt
Cc1ccc(S(=O)(=O)c2c(CO)c(-c3ccccc3)nn2C)cc1	-5.3%	-10.6%	18.2%	-5.5%	nt
O=C(O)c1ccc2c(c1)C(=O)N([C@H](Cc1ccc(-c3ccccc3)cc1)C(=O)O)C2=O	-12.5%[12.7 µM]	-6.6%	nt	-9.0%	0.3%
COc1ccc(NC(=O)Nc2sc3nc4n(c(=O)c3c2C)CCC(C)CC4)cc1OC (stereo unspecified)	1.4%[59 µM]	-4.4%	17.9%	-9.1%	nt
SMILES	G9a block	BAZ2B inh	HP1b chromo inh	JMJD2A Tudor inh	L3MBTL1 inh
O=C(NCCCn1ccnc1)/C(=C/c1ccc(F)cc1)NC(=O)c1ccccc1	10.0%	70.8µM*	8.7%	-9.2%	nt
O=[N+]([O-])c1nn(-c2ccc3c(c2)OCCO3)n(O)c1=Nc1ccccc1	?	39.8µM*	-34.1%	44.7µM*	-28.0%
CC1(C)Cc2c(sc(NC(=O)c3ccco3)c2C(=O)O)CO1	22.6%[12.7 µM]	-2.1%	15.7%	-15.7%	nt
Cc1oc2ncn(CC(C)C)c(=O)c2c1C(=O)Nc1cccc(C(F)(F)F)c1	-4.6%[59 µM]	8.1%[57.1 µM]	33.6%	3.2%	nt
Nc1cc2c(cc1C(=O)c1ccccc1)OCCO2	nt	39.8µM*	-34.4%	?	-21.9%
COc1ccc(N2C(=O)/C(=C/N(C)C)NC2=S)cc1	3.55µM*	-11.8%	?	17.8µM*	-0.3%
CC(C)n1c(=O)[nH]c2ccccc21	8.3%	-6.1%	19.3%	-13.5%	9.8%
Cc1ccc(C)c(-c2nnc(NC(=O)c3ccc4c(c3)OCCO4)o2)c1	54.3%[59 µM]	9.9%	25.0%[57 µM]	-20.1%	nt
Cc1ccc(NC(=S)NCC23C=CC(O2)C2C(=O)N(c4ccc(C)cc4)C(=O)C23)cc1 (stereo unspecified)	7.94µM*	-26.7%	?	89.1µM*	-2.0%
CC(=O)NC12CC3CC(C1)CC(C(=O)N1CCN(c4ncccn4)CC1)(C3)C2	nt	nt	12.8%	-14.7%	nt
CC(C)(c1ccc(O)c([N+](=O)[O-])c1)c1ccc(O)c([N+](=O)[O-])c1	nt	nt	?	56.2µM*	nt
C=CCn1c(=O)c2c(nc3n2CC(C)CN3CCc2ccccc2)n(C)c1=O (stereo unspecified)	?	?	9.9%[57 µM]	-23.4%	nt
O=C(O)CSc1c2c(nc3cc(C(=O)N4CCOCC4)ccc13)CCCC2	33.8%[0.501 µM]	70.8µM*	14.8%	39.8µM*	-1.3%
O=C(c1ccco1)N1CCN(S(=O)(=O)c2ccc(Br)cc2)CC1	11.6%	-1.2%	42.3%	5.0%	nt
Cc1cc(-c2ccc(/C=N/n3cnnc3)o2)c(C)c([N+](=O)[O-])c1	39.8µM*	-37.0%	-8.7%	?	nt
CCOC(=O)c1c(N2C(=O)CC(Sc3ccccc3C(=O)O)C2=O)sc2c1CCCC2 (stereo unspecified)	nt	50.1µM*	7.7%	?	1.0%
Cn1c(=O)c2c([nH]c(=S)n2CCCc2ccccc2)n(C)c1=O	18.4%[0.501 µM]	28.2µM*	15.8µM*	5.01µM*	-3.1%[2.29 µM]
O=c1nc(Nc2cccc(Cl)c2)oc2cc(Cl)oc(=O)c12	50.1µM*	?	32.6%	-21.7%	-9.1%
COc1ccc2c(c1)C(=O)[C@@H](O)[C@H](c1ccc(OC)c(Br)c1)O2	-3.3%	89.1µM*	66.2%	2.2%	1.9%
O=C1C=CC(=O)C(C2=C3C(=O)N(CCc4ccccc4)CC(=O)N3CCC2)=C1	1.26µM*	50.1µM*	6.31µM*	3.16µM*	-10.6%
CCOCCCNC(=O)C(NC(=O)c1ccccc1O)c1ccc(C)cc1 (stereo unspecified)	5.62µM*	-2.7%	41.4%	-1.0%	nt
